HTR5A inv ag: counter-screen for OPRM1-OPRD1 inverse agonists: human HTR5A inverse agonism. P47898. HTR5A cell line, luminescence. AID 504634. 340,000 compounds, 0.083% hits. inhibition, % at 9.3 µM; in the data active = inhibition mostly above about 23%, no sharp cut-off; inactive = mostly below about 18%
Target sequence (P47898 whole entry, looked up): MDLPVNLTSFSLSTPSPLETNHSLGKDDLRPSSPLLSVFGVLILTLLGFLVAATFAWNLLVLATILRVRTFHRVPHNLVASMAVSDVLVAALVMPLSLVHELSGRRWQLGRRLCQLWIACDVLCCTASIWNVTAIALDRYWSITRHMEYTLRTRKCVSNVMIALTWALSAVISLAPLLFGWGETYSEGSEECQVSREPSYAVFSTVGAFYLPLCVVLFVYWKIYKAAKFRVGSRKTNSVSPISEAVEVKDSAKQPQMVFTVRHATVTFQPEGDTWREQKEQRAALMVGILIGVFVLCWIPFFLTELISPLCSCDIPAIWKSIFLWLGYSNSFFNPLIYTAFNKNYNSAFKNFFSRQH
HTR5A ag ctr: counter-screen for OPRM1-OPRD1 agonists: human HTR5A agonism; P47898; HTR5A agonist assay, luminescence, cell-based; activation, % at 9.3 µM; 340,000 compounds, 0.61% hits; AID 504692; in the data active = activation mostly above about 9.5%, no sharp cut-off; inactive = mostly below about 7.6%
OPRM1-OPRD1 inv: inverse agonist of human OPRM1-OPRD1 heterodimerization. 340,000 compounds, 0.21% hits. inhibition, % at 9.3 µM. cell-based MOR-DOR heterodimer luminescence, inverse agonism. P35372+P41143. AID 504357; in the data active = inhibition above about 22%, passing the limit was not always enough
MOR-DOR ag-1: OPRM1-OPRD1 heterodimerization agonism | 340,000 compounds, 0.3% hits | activation, % at 9.3 µM | AID 504326 | cells, luminescence | P35372+P41143
MOR-DOR ag-2: opioid heterodimer agonism, HTR5A counter-screen; shares compounds with HTR5A ag ctr; U2OS counter-screen cells, complementation luminescence, 3 h; activation, % at 9.3 µM; 800 compounds, 13% hits; AID 504913
HTR5A ag conf: confirmation of human HTR5A agonists; shares compounds with HTR5A ag ctr; HTR5A agonist cell assay, luminescence; activation, % at 9.3 µM; 800 compounds, 17% hits; in the data active = activation above about 17%
Large screens that a line does not name were inactive (follow-up assays come after a bar, where shown); ! = repeats disagree. Shown are actives, neighbours in structure and some others; about 1.1% of the full set was active somewhere. Cut-off read from the data, not from the text of the source, unless noted: active = activation above about 18%; inactive = the rest.

C(=C\c1nccc2c1[nH]c1ccccc12)/c1ccccc1	none
COc1ccc(S(=O)Cc2ccc(C(=O)NC3CC3)o2)cc1 (centres undefined)	none
Cc1ncc([N+](=O)[O-])n1CC(=O)Nc1ccc(F)cc1	none
C/C(=N/NC(=O)CNc1ccc(C)cc1)c1ccc(Br)s1	HTR5A ag ctr 24.0 | MOR-DOR ag-2 inactive | HTR5A ag conf 38.1
COc1ccccc1N1CCN(CCC(=O)Nc2ccc(F)cc2)CC1	none
Cc1ccc(C2=NN(C(=O)CCl)C(c3cccs3)C2)o1 (centres undefined)	HTR5A ag ctr 16.4 | MOR-DOR ag-2 21.1 | HTR5A ag conf 16.8
CCN1CCN(c2ccc(NC(=O)c3ccc(Br)o3)cc2)CC1	none
Cc1cccc(N2CCN(C(=O)COc3ccc4c(C)cc(=O)oc4c3C)CC2)c1C	none
O=C(C1CC(=O)N(c2ccc(Cl)cc2)C1)N1CCOCC1 (centres undefined)	none
COc1ccc(NC(=O)CN(C)C(=O)C2CC(=O)N(c3cccc4ccccc34)C2)cc1 (centres undefined)	HTR5A ag ctr 16.0 | MOR-DOR ag-2 inactive | HTR5A ag conf inactive
COc1ccc(CCNC(=O)CN2C(=O)NC3(CCc4ccccc43)C2=O)cc1 (centres undefined)	none
OCC#CCSc1nnc(-c2ccncc2)o1	HTR5A ag ctr 15.5 | MOR-DOR ag-2 19.5 | HTR5A ag conf inactive
COC(=O)CCC[C@H]1CC2(C[C@H](CCCO[Si](C)(C)C(C)(C)C)N1C(=O)OC(C)(C)C)OCCO2	HTR5A ag ctr 16 | MOR-DOR ag-2 119 | HTR5A ag conf inactive
CCCNCC1C(Oc2ccc(Cl)cc2Cl)C(=O)N1c1cccc(C)c1C (centres undefined)	none
O=C(NCc1ccccc1)c1ccc(F)c(F)c1	HTR5A ag ctr 14.5 | MOR-DOR ag-2 inactive | HTR5A ag conf inactive
C=CCNc1nc(-c2ccc(O)c(C(N)=O)c2)cs1	none
Cc1ccc(SCCC(=O)Nc2ccccc2C(=O)NC(C)C)cc1	HTR5A ag ctr 16.7 | MOR-DOR ag-2 inactive | HTR5A ag conf inactive
CC(NC(=O)c1ccco1)C(=O)N1CCCCC1 (centres undefined)	none
O=C(CCC(=O)OCC(=O)c1ccc([N+](=O)[O-])cc1)Nc1ccccc1Cl	none
Cc1[nH]n(-c2ccc([N+](=O)[O-])cc2)c(=O)c1C=NCCc1c[nH]c2ccccc12	HTR5A ag ctr 34 | MOR-DOR ag-2 inactive | HTR5A ag conf inactive
CCOc1cc(N2CCOCC2)c(OCC)cc1NC(=O)c1cc(-c2ccco2)nc2ccccc12	HTR5A ag ctr 24.1 | MOR-DOR ag-2 95.6 | HTR5A ag conf inactive
N#C/C(=C/c1ccco1)C(N)=S	none
Cc1cccc(C(=O)NNC(=O)c2c(O)c3ccccc3n(C)c2=O)c1	HTR5A ag ctr 18.9 | MOR-DOR ag-2 inactive | HTR5A ag conf inactive
Cc1ccc2[nH]c(C)c(/C=N/Nc3nc4ccccc4s3)c2c1	HTR5A ag ctr 20 | MOR-DOR ag-2 inactive | HTR5A ag conf inactive
CC(=O)Nc1ccc(NC(=O)c2nc(S(=O)(=O)Cc3ccccc3)ncc2Cl)cc1	none
COC(=O)c1ccccc1NC(=O)Nc1cc(C(C)(C)C)on1	none
Cc1cc(=O)c(C(=O)O)nn1-c1ccccc1C(F)(F)F	HTR5A ag ctr 15 | MOR-DOR ag-2 inactive | HTR5A ag conf inactive
CCOc1ccccc1N(CC(=O)NCCSc1ccccn1)S(=O)(=O)c1ccccc1	HTR5A ag ctr 25.4 | MOR-DOR ag-2 125.8 | HTR5A ag conf inactive
O=C(COC(=O)CCC(=O)c1cccs1)Nc1cccc(F)c1	HTR5A ag ctr 18 | MOR-DOR ag-2 inactive | HTR5A ag conf inactive
O=C(NCCc1ccccn1)c1ccc(OC2CCN(CCc3ccccc3)CC2)cc1	none
COc1ccc(N2CCN(S(=O)(=O)CCNC(=O)C3CCCCC3)CC2)cc1	none
O=C(CSc1nc2ccccc2[nH]1)N1CCN(c2ccccc2)CC1	none
Cc1ccc(Cl)cc1NC(=O)c1cc2ccccc2cc1O	HTR5A ag ctr 22 | MOR-DOR ag-2 inactive | HTR5A ag conf inactive
Cc1cc(C)c(C#N)c(SCC(=O)Nc2cccc(S(=O)(=O)N3CCCC3)c2)n1	HTR5A ag ctr 15.0 | MOR-DOR ag-2 inactive | HTR5A ag conf inactive
CC(=O)Nc1ccc2nc(NC(=O)c3cccnc3)sc2c1	HTR5A ag ctr 15 | MOR-DOR ag-2 inactive | HTR5A ag conf 51
Cc1c(N=C/C=C2\N(C)c3ccccc3C2(C)C)c(=O)n(-c2ccccc2)n1C	HTR5A ag ctr 48 | MOR-DOR ag-2 inactive | HTR5A ag conf 32
Cc1cccc(NS(=O)(=O)c2ccc(C)c(C(=O)N3CCN(C(=O)c4ccco4)CC3)c2)c1	none
CCC1CN(C(=O)N2CCC(C(=O)NCCc3ccccc3OC)CC2)c2ccccc2O1 (centres undefined)	none
Cc1nn(-c2ccccc2)c(Cl)c1C(=O)NCCN(C)C	HTR5A ag ctr 15.4 | MOR-DOR ag-2 inactive | HTR5A ag conf inactive
Cc1ccc(S(=O)(=O)N(CC(=O)NCCSc2ccccn2)c2ccc(C)c(C)c2)cc1	none
O=c1[nH]cnc(O)c1C(c1ccc2c(c1)OCO2)c1c(O)nc[nH]c1=O	HTR5A ag ctr 16.7 | MOR-DOR ag-2 inactive | HTR5A ag conf inactive
COc1cc(CN2CCN(Cc3ccc([N+](=O)[O-])cc3)CC2)c([N+](=O)[O-])cc1OC	HTR5A ag ctr 14.8 | MOR-DOR ag-2 inactive | HTR5A ag conf inactive
COC(=O)CCCC1=CC2=CC(=O)C(C)(OC(=O)c3cccs3)C(=O)C2=CN1CCN1CCOCC1 (centres undefined)	none
COc1ccc(C(=O)Cc2ccc(OC)c(OC)c2)c(OC)c1	HTR5A ag ctr 18.9 | MOR-DOR ag-2 inactive | HTR5A ag conf inactive
COc1ccccc1NC(=O)C/C(C)=N/NC(=O)COc1c(Br)cc(Br)cc1OC	none
CCc1ccc(/C=C/C(=O)c2cc(Br)ccc(=O)c2O)cc1	HTR5A ag ctr 17 | MOR-DOR ag-2 42 | HTR5A ag conf inactive
CCCCCCCCOC(=O)CCc1c(C)[nH]c(=S)[nH]c1=O	HTR5A ag ctr 15.2 | MOR-DOR ag-2 inactive | HTR5A ag conf inactive
Cc1ccc(C)c(NC(=O)COc2coc(CN3CCc4ccccc43)cc2=O)c1	HTR5A ag ctr 16.1 | MOR-DOR ag-2 inactive | HTR5A ag conf inactive
CCOc1ccccc1N(CC(=O)NCCSc1ccccn1)S(=O)(=O)c1ccc(C)cc1	HTR5A ag ctr 29.8 | MOR-DOR ag-2 inactive | HTR5A ag conf inactive
COC(=O)c1[nH]c2ccc(C)cc2c1NC(=O)Nc1ccc(OC)cc1	none
C/C=C/C=[N+](\[O-])C(C)/C(=N/O)c1ccc(F)cc1 (centres undefined)	HTR5A ag ctr 16.6 | MOR-DOR ag-2 inactive | HTR5A ag conf inactive
COc1ccc(/C=C/c2n[nH]c(=O)c(C#N)c2C)cc1	none
COC(=O)C1=C(C)N(CCc2c[nH]c3ccc(OC)cc23)C(=O)C1	HTR5A ag ctr 17.1 | MOR-DOR ag-2 inactive | HTR5A ag conf 42.0

From PubChem
